# Experimental data reported in PubChem BioAssay AID1159524 (National Center for Advancing Translational Sciences (NCATS), 2015).
# Screen size: about 410,000 compounds; about 5,100 (1.2%) were called active. Roughly 8% stayed inconclusive and do not appear here. The sample holds actives, similar compounds and a random draw of the others, so the mix is not that of the screen. Calls follow the shape of the full dose curve; tested in HEK293T cells.
# Assay: High Throughput Screening for Foot and Mouth Disease Virus Antivirals; also: read-out not given here; nearly all actives have a fitted effect of over 45% in size
# Conditions: FMDV antiviral cell-based qHTS; series mostly up to 57.9 µM; activity change, negative = inhibition: at the top concentration
# % is scaled to controls: 0 for no effect and ±100 for the full control effect; potency is read from the fitted curve at half-maximal effect.
Structure (SMILES),"activity change, negative = inhibition",Potency
COc1cccc(CNC(=O)Cn2c(=O)c3cccn3c3ccc(F)cc32)c1OC,-21.5% (inactive),–
O=c1c2ccccc2nc2n1C(CSCc1cccc(C(F)(F)F)c1)CS2 (stereo not given),–,5.62 µM (active)
CCCCN1C(=O)c2ccc(C(=O)Nc3ccc(S(=O)(=O)N(C)C)cc3)cc2C1=O,–,20 µM (active)
O=P(O)(O)C(O)c1ccc2ccccc2c1 (stereo not given),1.06% (inactive),–
Cc1cccc(Nc2cc(C)nc(-n3nc(C)cc3C)n2)c1,-11.9% (inactive),–
CC(=CCOc1ccc2ccc(=O)oc2c1)C1=CC(=O)C(C)(C)O1,–,28.2 µM (active)
Cn1c(=O)c2c(nc(NCCc3ccccc3)n2Cc2ccccc2Br)n(C)c1=O,8.48% (inactive),–
Cn1c(=O)c2c(nc(SCC(=O)Nc3ccc(F)cc3)n2Cc2ccccc2)n(C)c1=O,0% (inactive),–
CCCCC/C=C\C/C=C\C/C=C\CCCCCCC(=O)NCCO,-10.3% [at 6.7 µM] (inactive),–
COCCNc1ncnc2ccc(-c3cccnc3)cc12,-22.4% (inactive),–
CN(C)C(=O)c1ccc(-c2cncnc2NC2CCNCC2)cc1,0% (inactive),–
CCN(CC)CCOC(=O)c1cc2cc(COC)ccc2o1,-7.56% (inactive),–
CCCCCCCC/C=C\CCCCCCCC(=O)OC[C@H](CO)OC(C)=O,-19.7% [at 6.7 µM] (inactive),–
Cc1ccc(-n2c(SCC(=O)c3ccccc3)nc3c([nH]c4ccccc43)c2=O)cc1,4.48% (inactive),–
CCc1nccn1S(=O)(=O)c1cc(Br)ccc1Br,-7.35% (inactive),–
CCNc1nc2[nH]c(=O)c3c(c2s1)OC(N)=C(C#N)C3c1cccs1 (stereo not given),38.9% (inactive),–
Cn1c(=O)c2c(nc(Br)n2CCSc2nc3ccccc3o2)n(C)c1=O,-16.2% (inactive),–
Cc1nc2nc(NCc3cccc(Br)c3)[nH]n2c(=O)c1Cc1ccccc1,-16.8% (inactive),–
c1cncc(-c2nc(N3CCNCC3)c3ccccc3n2)c1,-4.3% (inactive),–
CCOC(=O)[C@]12Cc3cc(OC)ccc3[C@H]1N(C(C)C)C(=O)c1ccccc12,–,31.6 µM (active)
C=CS(=O)c1sc(Cl)c(N2CCOCC2)c1[N+](=O)[O-] (stereo not given),–,28.2 µM (active)
O=C(c1ccc2c(c1)N(Cc1ccc(Cl)cc1)C(=O)c1ccccc1S2(=O)=O)N1CCCCC1,-18.2% (inactive),–

Structure (SMILES),"activity change, negative = inhibition",Potency
CCN(C(=O)c1sc2cc(OC)ccc2c1Cl)c1ccccc1,-22.9% (inactive),–
COc1cccc(Nc2ncc3ncc(=O)n(C4CC4)c3n2)c1,15.6% (inactive),–
CCC(C)(C)N=C(NC#N)Nc1cccnc1,-21.6% (inactive),–
COc1cc(=O)n2c(c1C(=O)NC(C)c1ccco1)CCN(C(=O)c1cn3ccc(C)cc3n1)CC2 (stereo not given),12.5% (inactive),–
CCC(C)C(=O)O[C@@H]1C[C@@]2(C)C(c3ccoc3)OC(=O)CC23OC2(C)O[C@@]14[C@@]1(C)C(CC(=O)OC)C5(C)CC1(O)C(O)(C5OC(=O)C1(C)OC1C)C(OC(C)=O)[C@@]34O2 (stereo not given in full),-13.6% (inactive),–
COc1ccc(C(=O)/C=C/Nc2ccccn2)cc1,–,8.91 µM (active)
COc1ccc(-c2csc3ncnc(Oc4ccc5c(C)cc(=O)oc5c4)c23)cc1,-19.5% (inactive),–
COc1ccccc1C(=O)N[C@@H]1c2ccccc2C2(CCN(Cc3nc(C(C)C)cs3)CC2)[C@H]1O,–,11.2 µM (active)
Cc1c(-c2cccc(NC(=O)C(C)(C)C)c2)nc2ncccn12,-13.9% (inactive),–
CCCNS(=O)(=O)c1ccc(CCC(=O)N2CCCC2)cc1,11.1% (inactive),–
CN(C)C1CN(Cc2cn(Cc3ccccc3)nn2)S(=O)(=O)C1 (stereo not given),-13.3% (inactive),–
Cc1cccc(NC(=O)CSc2nc3c([nH]c4ccccc43)c(=O)n2-c2cc(C)cc(C)c2)c1,0% (inactive),–
COCCNc1ccnc(-c2cccc(NS(C)(=O)=O)c2)n1,8.19% (inactive),–
O=C(c1ccncc1)N1CCC2(CCN(Cc3cc(C(F)(F)F)cc(C(F)(F)F)c3)CC2)CC1,-8.53% (inactive),–
Fc1ccc2[nH]c3c(N4CCN(Cc5ccc6c(c5)OCO6)CC4)ncnc3c2c1,–,6.31 µM (active)
Cc1ccc(-c2nn(CC(C)(C)C)c3ncnc(N)c23)cc1,-19.5% (inactive),–
O=C(NCc1ccc(F)cc1)C1CCN(C(=O)Nc2ccc(F)cc2)CC1,-17% (inactive),–
COc1cccc(C2C(C(=O)Nc3ccc(C)cc3C)=C(C)Nc3c(C(=O)Nc4ccccc4)cnn32)c1 (stereo not given),-7.93% (inactive),–
CN(C)C(=O)[C@@H]1C[C@@H](Sc2nc3ccccc3[nH]2)CN1Cc1ccc(Cl)cc1,39.8% (inactive),–
CCCCc1c(-c2ccc(Br)cc2)ncn1CCc1ccccc1OC,–,35.5 µM (active)
COCCCNC(=O)c1ccc(NC(=O)c2nsc3ccccc23)cc1,22.2% (inactive),–
OCCN1CCN(c2ncnc3c2ncn3[C@H]2CN(Cc3ccco3)C[C@@H](CO)O2)CC1,-21.6% (inactive),–

Structure (SMILES),"activity change, negative = inhibition",Potency
COC(=O)[C@@H]1C[C@H](NC(=O)c2ccccc2C(F)(F)F)CN1Cc1cccc(O)c1,-13.1% (inactive),–
CCOC(=O)N1CCN(Cc2ccc3c(c2)CN(C(=O)c2cccc(-n4cccn4)c2)CCO3)CC1,-23.1% (inactive),–
O=C(O)CCn1c(O)c(C=C2N=c3ccccc3=N2)sc1=S,–,10 µM (active)
CS(=O)(=O)N1CCC[C@@]2(CCN(c3ccncc3)C2)C1,5.48% (inactive),–
CCN1CCN(C(c2ccc(C)cc2)c2c(O)cc(C)n(Cc3ccco3)c2=O)CC1 (stereo not given),-29.2% (inactive),–
CC(=O)Nc1cc(C(=O)NCc2ccc(F)cc2Cl)ccc1Sc1ccc(Cl)cc1,-7.66% (inactive),–
COc1ccccc1Nc1cc(C(=O)NCCCN(C)C2CCCCC2)c2ccccc2n1,-28.5% (inactive),–
COc1cc2c(=O)n(C)c3ccccc3c2cc1OC,-27% (inactive),–
CN(CC(=O)Nc1cccc(C(F)(F)F)c1)S(=O)(=O)c1cccs1,-0.475% (inactive),–
COc1ccc(-c2nc3sc(CCNC(=O)C(C)(C)C)c(C)n3n2)cc1,-39.9% (inactive),–
COc1ccc(C(=O)Nc2ccccc2C(=O)N/N=C/c2ccc(O)c(OC)c2)cc1,–,3.98 µM (active)
CN1CCN2c3ccccc3Cc3ccccc3[C@@H]2C1,-8.38% (inactive),–
O=c1ccc2c(-c3ccccc3S(=O)(=O)O)c3ccc(O)c(O)c3oc-2c1O,–,7.08 µM (active)
COc1ccc(NC(=O)Nc2cccc(-c3noc(C)n3)c2)cc1,1.15% (inactive),–
CC(C)=CCN1CCC2(CCc3ccccc32)CC1,-6.05% (inactive),–
Cc1c(C(=O)N2CCCC2)oc2c1-c1nn(CC(=O)NCc3ccc(OC(C)C)cc3)cc1CC2,–,28.2 µM (active)
COCCNC(=O)c1cc(-c2cccc(Cl)c2)on1,33.4% (inactive),–
CS(=O)(=O)N1CCC2(CCN(c3ccncc3)CC2)CC1,-17.3% (inactive),–
Cc1ccc(CS(=O)(=O)CCC(=O)NC2CC2)cc1,-10.8% (inactive),–
COc1ccc(C2CC(=O)N(Cc3ccccc3C)c3c2c(C)nn3-c2nc(C)cc(C)n2)c(OC)c1 (stereo not given),-17.6% (inactive),–
CS(=O)(=O)N1CCC2(CC1)CN(Cc1ccccc1)C2,-3.17% (inactive),–
